Assay outcomes as filed in PubChem.
SARS 3CLpro inh = SARS-CoV 3CLpro protease inhibition; P0C6X7; recombinant SARS-CoV 3CLpro, quenched FRET peptide cleavage; inhibition, % at 6 µM; actives 0.14% (n = 290,000); in the data active = inhibition above about 12%
BJeLR lethal = kills HRASV12-expressing BJeLR cells; AID 1554; inhibition, % (test concentration not listed); BJeLR (HRASV12) viability, CellTiter-Glo ATP luminescence, 48 h; actives 0.17% (n = 300,000); in the data active = inhibition above about 50%; inconclusive = no clear call, values can overlap the other calls
Anthrax LF inh2 = inhibitors of Bacillus anthracis lethal factor protease; P15917; multiplex microsphere protease cleavage assay, LF; inhibition, % at 10 µM; actives 0.12% (n = 360,000); AID 588501; also: plate controls were buffer without enzyme for full effect and enzyme alone for no effect
Target sequence (P15917 whole entry, looked up): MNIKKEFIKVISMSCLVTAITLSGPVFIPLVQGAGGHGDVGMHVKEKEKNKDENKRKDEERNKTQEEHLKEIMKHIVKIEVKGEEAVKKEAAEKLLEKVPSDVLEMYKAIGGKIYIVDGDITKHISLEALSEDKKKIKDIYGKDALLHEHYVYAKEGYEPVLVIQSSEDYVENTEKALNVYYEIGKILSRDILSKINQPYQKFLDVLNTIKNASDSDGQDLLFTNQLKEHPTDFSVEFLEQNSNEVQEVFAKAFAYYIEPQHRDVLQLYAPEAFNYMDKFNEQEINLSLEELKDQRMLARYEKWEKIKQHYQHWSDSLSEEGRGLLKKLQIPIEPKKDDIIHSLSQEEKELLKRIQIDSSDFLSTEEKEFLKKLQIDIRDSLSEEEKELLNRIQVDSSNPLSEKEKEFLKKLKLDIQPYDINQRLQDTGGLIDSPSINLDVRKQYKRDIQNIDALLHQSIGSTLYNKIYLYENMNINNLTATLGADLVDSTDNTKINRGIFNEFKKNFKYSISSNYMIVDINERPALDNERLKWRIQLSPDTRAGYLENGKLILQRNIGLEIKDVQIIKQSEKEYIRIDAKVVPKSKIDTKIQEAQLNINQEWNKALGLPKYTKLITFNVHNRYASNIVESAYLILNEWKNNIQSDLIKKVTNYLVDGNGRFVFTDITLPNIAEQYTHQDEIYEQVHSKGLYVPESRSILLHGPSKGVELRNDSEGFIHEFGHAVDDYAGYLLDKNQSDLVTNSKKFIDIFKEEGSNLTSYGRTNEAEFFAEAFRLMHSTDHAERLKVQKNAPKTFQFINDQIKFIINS
Bead autofluor = flagged as autofluorescent in microsphere protease counterscreen; AID 624483; fluorescence intensity (concentration not given with the values); actives 3.1% (n = 360,000); compound autofluorescence counterscreen, microsphere flow cytometry; stronger effect = higher value; in the data active = fluorescence intensity above about 16000; inconclusive = no clear call, values can overlap the other calls
BoNT A protease = inhibitors of Botulinum neurotoxin A light chain protease. multiplex microsphere protease substrate cleavage, flow cytometry. inhibition, % at 10 µM. actives 0.17% (n = 360,000). AID 588499; also: plate controls were buffer without enzyme for full effect and enzyme alone for no effect
BoNT-F LC inh = inhibitors of Botulinum neurotoxin F light chain protease; Multiplex microsphere protease cleavage assay, flow cytometry; inhibition, % at 10 µM; actives 0.22% (n = 360,000); AID 588497; in the data active = inhibition above about 35%, passing the limit was not always enough; inconclusive = no clear call, values can overlap the other calls; also: plate controls were buffer without enzyme for full effect and enzyme alone for no effect
Active calls of the source: *; ? = inconclusive; . = no result given. Only some compounds are listed: those with a hit (about 3.6% of all), similar ones and a draw of the others. Rule as the data show it, unless noted: active = inhibition above about 30%; inconclusive = no clear call, values can overlap the other calls; inactive = below that.

SMILES	SARS 3CLpro inh	BJeLR lethal	Anthrax LF inh2	Bead autofluor	BoNT A protease	BoNT-F LC inh
COc1cc(/C=C/C(=O)OCC(=O)N2CCN(C(=O)c3ccco3)CC2)ccc1O	-2.4	-13.8	-0.3	2579	0.1	-2.2
COc1ccc(NC(=O)C(=O)NCc2ccncc2)c(OC)c1	-6.9	-4.2	-2.7	5011	-1.2	-3.4
CCOC(=O)c1cc2c(c(CSc3nc4ccccc4c(=O)n3Cc3ccco3)c1)OCOC2	-1.7	.	-2.0	20266*	-0.8	0.9
Cc1ccc(N2C(=O)c3cccc4c([N+](=O)[O-])ccc(c34)C2=O)c2cccnc12	-4.0	51.9*	-3.6	3438	-0.9	-2.5
CCN(C(=O)CSc1nnc(-c2cccs2)o1)C1CCS(=O)(=O)C1 (configuration not stated)	2.1	1.8	11.7	4088	0.3	-3.8
O=C(Nc1ccc2c(c1)OCCO2)C1CCN(S(=O)(=O)c2cccs2)CC1	-0.9	-6.6	2.1	23275*	?	-2.7
CCN(CC)C(=O)CSc1nnc(CCNC(=O)OC(C)(C)C)o1	-5.2	5.1	-0.1	23519*	-0.2	-1.1
CSc1nnc(-c2cccc(C)c2)n1N	3.4	3.3	-1.4	2026	-0.1	-2.1
Oc1cccc2ccc(Nc3ccccn3)nc12	0.9	-0.5	33.7*	11243	10.0	25.8
COc1cc2nc(N3CCNCC3)nc(N)c2cc1OC	2.2	2.8	-1.3	17344*	-2.7	-4.2
CCCCOC(=O)c1ccc(NC(=O)Nc2ccc(OC)c(OC)c2)cc1	3.4	-7.5	-7.4	3282	-0.2	3.8
Cc1ccc(OCC(O)CN2C(=O)NC(C)(C)C2=O)c(C)c1 (configuration not stated)	-8.5	6.1	-2.2	1991	0.6	0.8
Cc1csc(NC(=O)CSc2nnc(NC(=O)COc3ccc(Cl)cc3)s2)n1	-1.5	-4.1	1.6	8447	-0.7	-5.5
O=Cc1c(NCc2ccco2)nc2ccccn2c1=O	1.6	-10.5	2.1	4385	-1.1	-4.5
Cc1ccccc1N1CCN(C2CCCN(C(=O)CCC(F)(F)F)C2)CC1 (configuration not stated)	-3.6	-3.5	-5.3	3834	-1.2	-27.4
COc1ccc(NC(=O)NCc2ccncc2)c(OC)c1	-4.8	3.2	-3.4	22838*	?	-5.2
CC(=O)Nc1ccc(NC(=O)CCCCCn2nnc3ccccc3c2=O)cc1	-3.1	-2.3	-1.0	3142	-0.4	-4.9
Cc1ccc2c(c1)N(CC(=O)N1CCc3ccccc3C1)C(=O)CO2	-2.5	-7.1	-1.5	21837*	1.2	-0.2
CC(C)(C)c1ccc(C(=O)CCCSC2=C(C#N)C(c3ccco3)C3=C(CCCC3=O)N2)cc1 (configuration not stated)	-0.3	.	-4.8	23545*	?	-6.1
Cn1nccc1C(=O)OCC(=O)Nc1nc(-c2ccccc2)cs1	2.4	.	0.1	22484*	?	0.6
N#Cc1c(NC(=S)NC(=O)Cc2cccs2)sc2c1CCCCC2	-2.8	-0.5	-4.0	20268*	5.0	6.6
CCOc1ccc(NC(=O)CN2C(=O)NC(CCSC)C2=O)cc1 (configuration not stated)	-1.4	22.6	-0.1	4559	0.8	-2.8
Cc1ccc(OCc2nc3ccccc3[nH]2)cc1	-10.9	10.3	-1.9	2005	-0.4	-3.3
O=C(Nc1cccc(O)c1)N1CCOCC1	1.3	2.9	-1.0	2893	-0.3	2.8
CN1C(=O)S/C(=C\c2ccccc2OCc2ccc(C(=O)O)cc2)C1=O	-0.5	1.9	0.8	2193	0.4	3.2
SMILES	SARS 3CLpro inh	BJeLR lethal	Anthrax LF inh2	Bead autofluor	BoNT A protease	BoNT-F LC inh
Cc1ccccc1Cn1ccc(NC(=O)c2cc3nc(-c4ccco4)cc(C(F)(F)F)n3n2)n1	-1.6	-3.3	0.0	2854	-0.2	-3.0
CN(C)Cc1c(O)ccc2occ(C(=O)c3ccc(F)cc3)c12	1.5	-3.1	1.5	3617	-1.7	-50.9
O=C(c1ccccc1)N1CCN(C2c3cccc4cccc(c34)C2NS(=O)(=O)c2ccccc2)CC1 (configuration not stated)	10.8	1.5	-2.5	23933*	-2.7	-5.7
CCC(=O)N(CCC(c1ccco1)c1ccccc1OC)Cc1cccs1 (configuration not stated)	2.1	-18.0	-1.2	23755*	0.5	-0.4
CC(C)c1nc(SCC(=O)N2CCCC2)c2ccccc2n1	0.0	11.5	-0.5	22830*	?	1.3
COc1ccc(S(=O)(=O)NN=C2CCCCC2)cc1	4.7	.	-4.1	10962	-0.4	-5.3
Cc1ccccc1-c1cc2nc(NCc3ccccc3)n(C)c(=O)c2s1	.	.	-2.0	3779	-0.2	-3.7
CCCCNC(=O)CN(Cc1ccco1)S(=O)(=O)c1ccc(C(C)=O)cc1	.	.	2.1	5820	-1.4	-1.5
CCNCc1ccc(OCc2cccs2)c(OCC)c1	-0.3	5.8	-4.5	3113	-0.5	-2.5
Cc1occc1-c1n[nH]c(=S)n1CC(C)C	2.6	1.0	-1.5	23617*	-2.7	-1.6
C=CCn1c(=O)c2c(nc3n2CCN3c2cccc(Cl)c2C)n(C)c1=O	-2.4	0.8	-2.7	16780*	-0.2	-2.4
COc1ccc(C2C(C#N)=C(N)Oc3cc(O)ccc32)cc1Cl (configuration not stated)	0.5	4.4	2.7	4572	0.5	35.3*
c1nc(NCc2ccc3c(c2)OCO3)c2cc(-c3ccoc3)ccc2n1	.	.	0.3	4139	-0.1	5.3
Cc1ccc(N(C(C)C(=O)Nc2cccc(N(C)S(C)(=O)=O)c2)S(C)(=O)=O)cc1 (configuration not stated)	-1.0	1.3	-0.7	4666	-2.2	-13.5
CC1CCN(C2CCN(C(=O)c3ccccc3F)CC2)CC1	-2.3	-11.8	.	.	.	.
CC(C)C(c1nnnn1C(C)(C)C)N1CCC(Cc2ccccc2)CC1 (configuration not stated)	-0.1	-0.2	?	18261*	?	?
Cc1ccnc(SCC(=O)N2CCN(c3ccccc3)CC2)n1	0.5	-7.6	-5.6	21477*	1.8	3.3
Cc1cc(C)cc(CC2CC(=O)N(c3ccc4c(c3)OCCO4)C2=O)c1 (configuration not stated)	-0.9	-12.9	2.8	6155	-0.6	-3.1
Cc1cccc(C(=O)N[C@H](C(=O)Nc2nccs2)C(C)C)c1	-0.6	-4.5	0.2	2215	0.1	-5.3
CC1CCCCN1C(=O)c1cc(-c2ccc(Cl)c(Cl)c2)on1 (configuration not stated)	3.6	-12.4	-4.1	22609*	?	-1.5
COc1cc(OC)nc(NC(C)=O)n1	1.6	-5.8	-1.1	23958*	-3.7	-4.4
CCCn1c(-c2cccnc2Cl)nc2cc(Cl)c(Cl)cc21	6.2	17.0	-0.5	21449*	-1.1	-0.7
O=c1c2cc([N+](=O)[O-])ccc2sn1-c1ccccc1	.	.	3.0	3770	11.2	-2.1
CCC(C)[C@H](NC(=O)NC1CC1)C(=O)O (some centres not stated)	0.4	1.3	-2.2	23360*	?	-0.1
Cc1ccccc1NC(=O)c1cccc(N2C(=O)C3C4CCC(C4)C3C2=O)c1 (configuration not stated)	-0.8	-0.1	-1.1	23697*	?	-5.3
